Data taken from PubChem BioAssay AID1159580 (chemical genetic matrix, 2015).
Among all 5,500 compounds or so, about 2,000 (36%) were called active. Inconclusive results (about 18%) are left out. Rule as the data show it: active = normalized growth mostly below about 0.91 (no sharp cut-off); inconclusive = no clear call, values can overlap the other calls; inactive = mostly above about 0.92. Some of the results follow.

Assay: chemical genetic growth profiling, strain panel (AID 1159580);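 also: tested at 20 µM; growth read once vehicle control cultures reached saturation at 30 °C; 1 = growth at the plate median or of vehicle wells; lower values mean less growth of the strain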
Settings: S. cerevisiae deletion strains, growth OD

Measured: normalized growth

COc1ccc2oc3ccccc3c(=O)c2c1
inactive: locus YAL021C, strain ccr4, active compounds read low 0.948 | locus YCR088W, strain abp1, active compounds read low 0.956 | locus YDL005C, strain med2, active compounds read low 0.978 | locus YDL035C, strain GPR1, active compounds read low 0.861 | locus YDL040C, strain nat1, active compounds read low 0.935 | locus YDR001C, strain nth1, active compounds read low 0.944 | locus YDR069C, strain doa4, active compounds read low 0.918 | locus YDR159W, strain sac3, active compounds read low 0.901 | locus YDR297W, strain sur2, active compounds read low 0.935 | locus YEL037C, strain rad23, active compounds read low 0.925 | locus YER015W, strain faa2, active compounds read low 0.931 | locus YER155C, strain BEM2, active compounds read low 0.997 | locus YER167W, strain BCK2, active compounds read low 0.918 | locus YFR010W, strain ubp6, active compounds read low 0.904 | locus YGL227W, strain vid30, active compounds read low 0.94 | locus YGR252W, strain gcn5, active compounds read low 0.799 | locus YHR027C, strain rpn1, active compounds read low 0.939 | locus YIL073C, strain SPO22, active compounds read low 0.736 | locus YJL092W, strain hpr5, active compounds read low 0.944 | locus YJL115W, strain asf1, active compounds read low 0.948 | locus YJL129C, strain trk1, active compounds read low 0.921 | locus YJL154C, strain vps35, active compounds read low 0.947
active: locus YAL026C, strain drs2, active compounds read low 0.884 | locus YAL030W, strain snc1, active compounds read low 0.926 | locus YBL061C, strain skt5, active compounds read low 0.896 | locus YBR009C, strain hhf1, active compounds read low 0.712 | locus YBR021W, strain FUR4, active compounds read low 1.22 [resistant] | locus YBR023C, strain chs3, active compounds read low 0.874 | locus YBR171W, strain sec66, active compounds read low 0.886 | locus YBR229C, strain ROT2, active compounds read low 0.885 | locus YBR231C, strain swc5, active compounds read low 0.76 | locus YBR279W, strain paf1, active compounds read low 0.883 | locus YCL011C, strain gbp2, active compounds read low 0.899 | locus YCL016C, strain dcc1, active compounds read low 0.842 | locus YCL029C, strain bik1, active compounds read low 0.884 | locus YCL061C, strain MRC1, active compounds read low 0.9 | locus YCL069W, strain vba3, active compounds read low 0.922 | locus YDL074C, strain BRE1, active compounds read low 0.762 | locus YDL101C, strain DUN1, active compounds read low 0.76 | locus YDL134C, strain PPH21, active compounds read low 0.791 | locus YDL185W, strain tfp1, active compounds read low 0.809 | locus YDL192W, strain arf1, active compounds read low 0.814 | locus YDR101C, strain arx1, active compounds read low 0.88 | locus YDR137W, strain rgp1, active compounds read low 0.556 | locus YDR150W, strain NUM1, active compounds read low 0.904 | locus YDR162C, strain NBP2, active compounds read low 0.437 | locus YDR195W, strain ref2 1.28 [resistant] | locus YDR318W, strain mcm21, active compounds read low 0.862 | locus YDR334W, strain swr1, active compounds read low 0.852 | locus YDR335W, strain msn5, active compounds read low 0.874 | locus YDR388W, active compounds read low 0.901 | locus YDR392W, strain spt3, active compounds read low 0.35 | locus YDR502C, strain sam2, active compounds read low 0.848 | locus YEL003W, strain gim4, active compounds read low 0.819 | locus YEL061C, strain CIN8 (second series), active compounds read low 0.676 | locus YEL061C, strain CIN8, active compounds read low 0.718 | locus YER016W, strain bim1, active compounds read low 0.903 | locus YER110C, active compounds read low 0.837 | locus YER111C, strain swi4, active compounds read low 0.87 | locus YER155C, strain BEM2 (second series), active compounds read low 0.249 | locus YGL078C, strain dbp3, active compounds read low 0.9 | locus YGL086W, strain mad1, active compounds read low 0.836 | locus YGL167C, strain pmr1, active compounds read low 0.902 | locus YGL173C, strain kem1, active compounds read low 0.882 | locus YGL240W, strain doc1, active compounds read low 0.785 | locus YGL248W, strain PDE1, active compounds read low 0.836 | locus YGL253W, strain hxk2, active compounds read low 0.74 | locus YGR135W, strain pre9, active compounds read low 0.811 | locus YHR013C, strain ard1, active compounds read low 0.631 | locus YHR030C, strain SLT2, active compounds read low 0.656 | locus YHR079C, strain IRE1 (second series), active compounds read low 0.902 | locus YHR094C, strain hxt1, active compounds read low 0.912 | locus YHR129C, strain ARP1, active compounds read low 0.897 | locus YHR142W, strain chs7, active compounds read low 0.688 | locus YHR200W, strain rpn10, active compounds read low 0.862 | locus YIL066C, strain RNR3, active compounds read low 0.761 | locus YIL125W, strain kgd1, active compounds read low 0.9 | locus YIR030C, strain dcg1, active compounds read low 0.91 | locus YJL095W, strain BCK1 (second series), active compounds read low 0.65 | locus YJL095W, strain BCK1, active compounds read low 0.428 | locus YJL134W, strain LCB3, active compounds read low 0.913 | locus YJL164C, strain tpk1, active compounds read low 0.844 | locus YJL166W, strain qcr8, active compounds read low 0.756 | locus YJL168C, strain set2, active compounds read low 0.903 | locus YJL187C, strain SWE1 (second series), active compounds read low 0.828
